40 compounds from PubChem BioAssay (EPA / NIEHS) can be followed below.

SMILES strings stand for the structures. Active and inactive are the calls of the source. How the source made its calls: active means hit-call score of the fitted dose curve at least 0.9, where 1 is the maximum; inactive means score below 0.9.

Tested on in the first test: not listed separately
The test is described as follows: ATG_BRE_CIS: Attagene CIS-FACTORIAL HepG2 Assay for human Bone Morphogenetic Protein (BMP) Response Element (BRE) (AID 2282933). The conditions noted are these: HepG2 BMP response element reporter, Attagene transcription factor profiling; actives raise or lower the signal. Summed up: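 Gain- or loss-of-signal was derived by bidirectional fitting against DMSO controls. The signal came from reporter mRNA, measured by RT-PCR and capillary electrophoresis, in HepG2 cells transiently carrying multiple reporter units and dosed for 24 h.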
Regarding `COCCOCCOCCOCCOC`, the compound was classed as inactive.

For the compound `N=c1ccn2c(n1)O[C@H]1[C@H](O)[C@@H](CO)O[C@H]12`, the call was inactive.

In the case of `O=C1CCCCCCCCCCC(=O)OCCO1`, the compound was classed as inactive.

Regarding `CCCCC/C=C\C/C=C\CCCCCCCC(=O)OC`, the AC50 was 126 µM (active).

For the compound `O=C(Oc1ccccc1)c1ccc2ccccc2c1O`, the AC50 is 76.2 µM (active).

`O=CC1CC1`: the compound was classed as inactive.

Turning to `CCOC(=O)Cc1cccc2ccccc12`, the outcome was inactive.

Take `COC(=O)c1sccc1S(N)(=O)=O`: the result was inactive.

`CC1(C)S[C@@H]2[C@H](NC(=O)COc3ccccc3)C(=O)N2[C@H]1C(=O)O`: the compound was called inactive.

As for `[Cl][In]([Cl])[Cl]`, the result was inactive.

For `CCCCCCOC(=O)C(C)CC` (stereo not given), the compound was called inactive.

`CCO[Si](CCCN=C=O)(OCC)OCC`: the call was inactive.

Take `CCCCCCCCCCCCCCCCCC#N`: the call was inactive.

`[Cl][Nd]([Cl])[Cl]`: the result was inactive.

On to `O=Nc1ccc(O)cc1`, for which the compound was classed as inactive.

In the case of `Cc1ccc(C2OC[C@@H]3OC(c4ccc(C)cc4)O[C@H]([C@H](O)CO)[C@@H]3O2)cc1` (stereo not given in full), the call was inactive.

Consider `O=C(c1ccc(O)cc1)c1ccc(O)cc1O`, for which the AC50 was 100 µM (active).

In the case of `CCCOC(=O)CCCCC(=O)OCCC`, the outcome was inactive.

With `O=C1C=CC(=O)O1`, the outcome was inactive.

Regarding `O=S1(=O)OC(c2ccc(O)cc2)(c2ccc(O)cc2)c2ccccc21`, the compound was called inactive.

As for `O=C(Cl)c1cc(C(=O)Cl)cc(C(=O)Cl)c1`, the AC50 was 125 µM (active).

As to `O=C(O)CC(C(=O)O)C(CC(=O)O)C(=O)O` (stereo not given), the compound was called inactive.

Turning to `[Cl][Bi]([Cl])([c]1ccccc1)([c]1ccccc1)[c]1ccccc1`, the AC50 is 6.21 µM (active).

Take `COC(=O)/C=C\C(=O)O`: the call was inactive.

As to `CC(=O)c1ccc2c(c1)CCCC2`, the compound was called inactive.

`OCCN(CCO)c1ccccc1`: the result was inactive.

On to `c1ccc2c(c1)ccc1cc3c(ccc4ccccc43)cc12`, for which the compound was called inactive.

Consider `NCCCN1CCN(CCCN)CC1`, for which the compound was called inactive.

For `COc1cc(NC(=O)CC(C)=O)c(OC)cc1Cl`, the outcome was inactive.

Turning to `O=c1[nH]nc(-c2ccc([N+](=O)[O-])o2)o1`, the call was inactive.

With `CC(=O)C=CC1C(C)=CCC(C)C1(C)C` (stereo not given), the compound was classed as inactive.

On to `CCCCCCCC[N+](C)(CCCCCCCC)CCCCCCCC`, for which the compound was called inactive.

As to `CCCCCC/C=C\CCCCCCCC(=O)O`, the outcome was inactive.

`CCCCCCCC/C=C\CCCCCCCC(=O)O`: the call was inactive.

For `Oc1ccc(Cl)cc1Cc1cc(Cl)ccc1O`, the AC50 was 3.46 µM (active).

On to `COCCCOCCCOC`, for which the compound was classed as inactive.

As to `CCCCCCCC(C)=O`, the call was inactive.

As to `C1=CCCC1`, the outcome was inactive.

Turning to `CCCCCCCCc1ccc(Nc2ccc(CCCCCCCC)cc2)cc1`, the outcome was inactive.

As to `NC(=O)N=NC(N)=O`, the AC50 was 35 µM (active).

The target in the next test is Retinoic acid receptor alpha (Homo sapiens) (UniProt P10276). The experiment in a line: ATG_DR5_RAR_CIS: Attagene CIS-FACTORIAL HepG2 Assay for human Retinoic Acid Receptor Alpha (RARE), DR5 submotif (AID 2282934).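 On AC50: reporter responds to endogenous RAR alpha beta and gamma in HepG2 not RARA alone.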 The conditions noted are these: HepG2 Attagene cis-factorial RARE DR5 reporter, mRNA; actives raise or lower the signal. The procedure, abridged: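 Transfected HepG2 reporter cells are exposed to chemicals for 24 h. Then RNA is extracted and the DR5 element reporter transcript is measured by RT-PCR and capillary electrophoresis, with bidirectional curve fitting relative to DMSO.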
Chain of Retinoic acid receptor alpha (Homo sapiens) (P10276 whole entry, looked up): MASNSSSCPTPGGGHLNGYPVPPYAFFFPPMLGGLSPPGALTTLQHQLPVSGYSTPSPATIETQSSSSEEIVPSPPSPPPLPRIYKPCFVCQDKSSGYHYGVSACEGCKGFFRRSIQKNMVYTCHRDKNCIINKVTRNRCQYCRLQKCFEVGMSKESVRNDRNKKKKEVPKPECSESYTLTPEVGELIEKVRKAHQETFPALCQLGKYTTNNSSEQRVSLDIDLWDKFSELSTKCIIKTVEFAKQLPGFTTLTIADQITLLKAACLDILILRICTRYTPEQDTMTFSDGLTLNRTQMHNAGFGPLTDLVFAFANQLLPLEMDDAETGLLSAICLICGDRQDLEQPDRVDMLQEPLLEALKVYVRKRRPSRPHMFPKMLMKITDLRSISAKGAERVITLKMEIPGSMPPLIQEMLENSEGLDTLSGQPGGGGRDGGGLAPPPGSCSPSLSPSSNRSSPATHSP
Regarding `COCCOCCOCCOCCOC`, the outcome was inactive.

Regarding `N=c1ccn2c(n1)O[C@H]1[C@H](O)[C@@H](CO)O[C@H]12`, the result was inactive.

As to `O=C1CCCCCCCCCCC(=O)OCCO1`, the compound was classed as inactive.

Consider `CCCCC/C=C\C/C=C\CCCCCCCC(=O)OC`, for which the AC50 was 71.2 µM (active).

On to `O=C(Oc1ccccc1)c1ccc2ccccc2c1O`, for which the compound was classed as inactive.

`O=CC1CC1`: the result was inactive.

On to `CCOC(=O)Cc1cccc2ccccc12`, for which the AC50 was 39.5 µM (active).

For `COC(=O)c1sccc1S(N)(=O)=O`, the outcome was inactive.

For `CC1(C)S[C@@H]2[C@H](NC(=O)COc3ccccc3)C(=O)N2[C@H]1C(=O)O`, the compound was called inactive.

`[Cl][In]([Cl])[Cl]`: the outcome was inactive.

In the case of `CCCCCCOC(=O)C(C)CC` (stereo not given), the result was inactive.

Take `CCO[Si](CCCN=C=O)(OCC)OCC`: the result was inactive.

On to `CCCCCCCCCCCCCCCCCC#N`, for which the outcome was inactive.

Take `[Cl][Nd]([Cl])[Cl]`: the result was inactive.

Take `O=Nc1ccc(O)cc1`: the compound was called inactive.

Take `Cc1ccc(C2OC[C@@H]3OC(c4ccc(C)cc4)O[C@H]([C@H](O)CO)[C@@H]3O2)cc1` (stereo not given in full): the compound was called inactive.

For `O=C(c1ccc(O)cc1)c1ccc(O)cc1O`, the outcome was inactive.

As for `CCCOC(=O)CCCCC(=O)OCCC`, the result was inactive.

Consider `O=C1C=CC(=O)O1`, for which the outcome was inactive.

As for `O=S1(=O)OC(c2ccc(O)cc2)(c2ccc(O)cc2)c2ccccc21`, the call was inactive.

Regarding `O=C(Cl)c1cc(C(=O)Cl)cc(C(=O)Cl)c1`, the outcome was inactive.

With `O=C(O)CC(C(=O)O)C(CC(=O)O)C(=O)O` (stereo not given), the call was inactive.

Regarding `[Cl][Bi]([Cl])([c]1ccccc1)([c]1ccccc1)[c]1ccccc1`, the call was inactive.

Turning to `COC(=O)/C=C\C(=O)O`, the outcome was inactive.

`CC(=O)c1ccc2c(c1)CCCC2`: the compound was called inactive.

For `OCCN(CCO)c1ccccc1`, the compound was classed as inactive.

Regarding `c1ccc2c(c1)ccc1cc3c(ccc4ccccc43)cc12`, the compound was called inactive.

On to `NCCCN1CCN(CCCN)CC1`, for which the call was inactive.

Turning to `COc1cc(NC(=O)CC(C)=O)c(OC)cc1Cl`, the result was inactive.

`O=c1[nH]nc(-c2ccc([N+](=O)[O-])o2)o1`: the compound was called inactive.

For `CC(=O)C=CC1C(C)=CCC(C)C1(C)C` (stereo not given), the call was inactive.

Consider `CCCCCCCC[N+](C)(CCCCCCCC)CCCCCCCC`, for which the compound was called inactive.

On to `CCCCCC/C=C\CCCCCCCC(=O)O`, for which the AC50 is 34.2 µM (active).

Regarding `CCCCCCCC/C=C\CCCCCCCC(=O)O`, the AC50 is 85.9 µM (active).

With `Oc1ccc(Cl)cc1Cc1cc(Cl)ccc1O`, the AC50 was 3.08 µM (active).

Regarding `COCCCOCCCOC`, the outcome was inactive.

Consider `CCCCCCCC(C)=O`, for which the compound was called inactive.

Consider `C1=CCCC1`, for which the compound was called inactive.

Regarding `CCCCCCCCc1ccc(Nc2ccc(CCCCCCCC)cc2)cc1`, the outcome was inactive.

Take `NC(=O)N=NC(N)=O`: the call was inactive.
